From PubChem BioAssay AID624137 (Broad Institute, 2012) come the findings set out here.

About 360 (1.2%) of roughly 31,000 compounds were called active. How the calls were made is not given here. The full list was thinned out, with actives kept by preference.

In this test the target is DNA-binding protein inhibitor ID-4 (Homo sapiens) (UniProt P47928). Put plainly: PubChem AID 624137.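 Further: a binder raises fluorescence above local background on the spot.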 To be noted: small molecule microarray, Flag-ID4 binding, fluorescence F/B.
Sequence of DNA-binding protein inhibitor ID-4 (Homo sapiens) (P47928 whole entry, looked up): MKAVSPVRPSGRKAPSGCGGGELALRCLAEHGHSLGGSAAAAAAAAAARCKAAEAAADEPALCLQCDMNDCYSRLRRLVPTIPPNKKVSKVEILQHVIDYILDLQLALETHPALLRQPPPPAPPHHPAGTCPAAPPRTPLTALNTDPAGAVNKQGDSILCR
With `COc1cccc(S(=O)(=O)N[C@H]2C=C[C@H](CC(=O)NC3Cc4ccccc4C3)O[C@H]2CO)c1`, the call was inactive.
As to `COc1cccc(/C=C(\C#N)C(=O)Nc2c(C)n(C)n(-c3ccccc3)c2=O)c1`, the compound was called inactive.
Consider `C[C@H](CO)N1C[C@H](C)[C@@H](CN(C)Cc2ccccn2)Oc2ncc(C3=CCCC3)cc2C1=O`, for which the outcome was inactive.
For `COc1ccc(NC(=O)N[C@@H]2C=C[C@H](CC(=O)NC3CCC3)O[C@@H]2CO)cc1` the value was “inactive”.
For the compound `Cc1cccc(NC(=O)CSc2nnc(-c3ccccc3)n2C2CCCCC2)c1C`, the compound was called inactive.
As to `CC(C)CC#Cc1cnc2c(c1)C(=O)N([C@@H](C)CO)C[C@H](C)[C@@H](CN(C)C(=O)c1ccc(F)cc1)O2`, the result was inactive.
On to `C[C@H]1CN([C@@H](C)CO)C(=O)c2cc(-c3ccc(C#N)cc3)cnc2O[C@@H]1CN(C)Cc1ccncc1`, for which the outcome was active.
For `C[C@H](CO)N1C[C@H](C)[C@H](CN(C)Cc2ccccc2)Oc2ncc(-c3ccccc3)cc2C1=O`, the compound was classed as inactive.
Take `CC(C)CC#Cc1cnc2c(c1)C(=O)N([C@@H](C)CO)C[C@H](C)[C@@H](CN(C)C(=O)c1cccc(F)c1)O2`: the call was inactive.
Regarding `C/C=C/c1ccc2c(c1)O[C@H](CN(C)C)[C@H](C)CN([C@H](C)CO)S2(=O)=O`, the call was inactive.
The entry for `C[C@@H]1CN([C@H](C)CO)S(=O)(=O)c2ccc(-c3ccccc3)cc2O[C@@H]1CN(C)CC1CC1` is “inactive”; for `C[C@@H]1CN([C@@H](C)CO)C(=O)c2cc(C#CCN(C)C)cnc2O[C@@H]1CN(C)Cc1ccccn1` it is “inactive”.
In the case of `C[C@@H]1CN([C@@H](C)CO)S(=O)(=O)c2ccc(C3=CCCC3)cc2O[C@@H]1CN(C)Cc1ccncc1`, the result was inactive.
`C[C@H]1CN([C@@H](C)CO)C(=O)c2cc(C3=CCCC3)cnc2O[C@@H]1CN(C)Cc1cccnc1`: the result was inactive.
Turning to `c1ccc2[nH]c(CSc3nc4ccccc4[nH]3)nc2c1`, the result was inactive.
In the case of `C[C@H](CO)N1C[C@H](C)[C@H](CN(C)C(=O)C2CC2)OCc2ccccc2-c2ccccc2C1=O`, the outcome was inactive.
Turning to `O=C(C[C@H]1CC[C@@H](NC(=O)Nc2cc(F)ccc2F)[C@@H](CO)O1)NCc1ccncn1`, the result was inactive.
With `Cc1c(NC(=O)/C(C#N)=C/c2ccccc2Cl)c(=O)n(-c2ccccc2)n1C`, the outcome was active.
As for `C[C@H]1CN([C@@H](C)CO)C(=O)c2cc(Br)cnc2O[C@H]1CN(C)CC1CCCC1`, the outcome was inactive.
The entry for `O=C(CN1CCCC1)Nc1sc2c(c1C(=O)Nc1ccccc1)CCCC2` is “inactive”; for `COc1cc(NC(=O)COc2ccccc2Br)c(OC)cc1Cl` it is “inactive”.
On to `O=C(Cc1ccccc1)N[C@H]1C=C[C@H](CC(=O)N2CCCCC2)O[C@@H]1CO`, for which the outcome was inactive.
For `O=C(C[C@@H]1C=C[C@@H](NC(=O)c2ccccn2)[C@@H](CO)O1)NCc1cc(F)cc(F)c1` the value was “inactive”.
For the compound `C[C@@H]1CN([C@H](C)CO)C(=O)c2cc(C#CC3CC3)cnc2O[C@H]1CN(C)C(=O)CC1CC1`, the compound was classed as inactive.
Turning to `O=C(N[C@@H]1CC[C@@H](CC(=O)N2CCc3ccccc3C2)O[C@H]1CO)C1CCC1`, the compound was called inactive.
Take `O=C(C[C@@H]1C=C[C@H](NC(=O)CN2CCOCC2)[C@@H](CO)O1)NCc1cccc(F)c1`: the result was inactive.
The entry for `O=C(CSc1nc(O)cc(=O)n1-c1ccccc1F)Nc1ccc(Cl)cc1Cl` is “inactive”.
`CC(=O)N(C)C[C@@H]1Oc2cc(-c3ccncc3)ccc2S(=O)(=O)N([C@@H](C)CO)C[C@H]1C`: the call was inactive.
As to `CN(C)C(=O)C[C@H]1CC[C@@H](NC(=O)Nc2cccc(F)c2)[C@H](CO)O1`, the compound was classed as inactive.
The entry for `C[C@@H]1CN([C@H](C)CO)C(=O)c2cc(-c3ccncc3)cnc2O[C@H]1CN(C)C` is “inactive”.
As for `C[C@@H]1CN([C@@H](C)CO)C(=O)Cc2cc(NC(=O)CCN3CCOCC3)ccc2O[C@@H]1CN(C)C(=O)Nc1cccc2ccccc12`, the call was active.
With `Cn1cnc(S(=O)(=O)N[C@H]2C=C[C@H](CC(=O)NCC3CCCCC3)O[C@@H]2CO)c1`, the compound was called inactive.
Consider `C[C@H](CO)N1C[C@H](C)[C@@H](CN(C)C(=O)C2CC2)Oc2ncc(-c3cccc(F)c3)cc2C1=O`, for which the call was inactive.
For `O=C(CSc1nnnn1-c1ccccc1)Nc1ccccc1C(=O)c1ccccc1` the value was “inactive”.
Turning to `CCCN(C)C[C@@H]1Oc2cc(-c3ccc(C)cc3)ccc2S(=O)(=O)N([C@@H](C)CO)C[C@H]1C`, the call was inactive.
For `CC(C)NC(=O)N(C)C[C@@H]1Oc2ncc(C#CC3CC3)cc2C(=O)N([C@@H](C)CO)C[C@H]1C` the value was “inactive”.
For the compound `C/C=C/c1cnc2c(c1)C(=O)N([C@@H](C)CO)C[C@@H](C)[C@@H](CN(C)S(=O)(=O)c1ccccc1F)O2`, the compound was called inactive.
With `C[C@H](CO)N1C[C@H](C)[C@H](CN(C)C(=O)Nc2ccccc2)Oc2ccc(NC(=O)CCN3CCOCC3)cc2CC1=O`, the result was inactive.
For `C[C@H](CO)N1C[C@H](C)[C@H](CN(C)C(=O)C2CCCCC2)Oc2ncc(C#CC3CC3)cc2C1=O` the value was “inactive”; for `COCC#Cc1ccc2c(c1)O[C@H](CN(C)CC1CC1)[C@H](C)CN([C@H](C)CO)S2(=O)=O`, “inactive”.
For the compound `O=C(C[C@@H]1C=C[C@H](NC(=O)Nc2ccccc2F)[C@H](CO)O1)NCc1ccc(F)cc1`, the compound was classed as inactive.
For `CC(C)C#Cc1ccc2c(c1)O[C@H](CN(C)Cc1ccccc1)[C@H](C)CN([C@@H](C)CO)S2(=O)=O` the value was “inactive”; for `O=C(CN1C(=O)c2ccccc2S1(=O)=O)Nc1ccc(F)c(F)c1`, “inactive”; for `CN(C)c1ccc(NC(=O)CN(C)S(=O)(=O)c2ccc(Br)cc2)cc1`, “inactive”.
In the case of `CN(C)c1ccc2c(c1)[C@@H]1C[C@@H](CC(=O)NCc3ccccn3)O[C@H](CO)[C@@H]1O2`, the result was inactive.
For `O=C(C[C@@H]1CC[C@H](NC(=O)Nc2cc(F)ccc2F)[C@H](CO)O1)NCc1ccncn1`, the outcome was inactive.
In the case of `COC(=O)Cc1csc(Nc2c(C)n(C)n(-c3ccccc3)c2=O)n1`, the compound was called inactive.
In the case of `C[C@@H]1CN([C@@H](C)CO)C(=O)Cc2cc(NC(=O)Cc3ccccc3)ccc2O[C@H]1CN(C)Cc1ccc(C(=O)O)cc1`, the compound was called active.
Turning to `C[C@H]1CN([C@@H](C)CO)S(=O)(=O)c2ccc(-c3cccc(F)c3)cc2O[C@@H]1CN(C)C`, the compound was called inactive.
For `CCCN(C)C[C@H]1Oc2ncc(C#CC3CCCCC3)cc2C(=O)N([C@H](C)CO)C[C@@H]1C` the value was “inactive”; for `N#Cc1c(NC(=O)CCn2cnc3ccccc3c2=O)sc2c1CCCC2`, “inactive”; for `C[C@H](CO)N1C[C@H](C)[C@H](CN(C)Cc2ccncc2)Oc2ccc(NC(=O)Cc3cn(C)c4ccccc34)cc2CC1=O`, “inactive”.
The entry for `CC(C)CC#Cc1cnc2c(c1)C(=O)N([C@H](C)CO)C[C@H](C)[C@@H](CN(C)Cc1ccccc1C(=O)O)O2` is “inactive”.
For `C[C@@H]1CN([C@H](C)CO)C(=O)c2cc(C#CC3CCCC3)cnc2O[C@H]1CN(C)C(=O)C1CC1`, the compound was called inactive.
With `COc1ccc(CN(C)C[C@@H]2Oc3ccc(NC(=O)Nc4ccc(OC)cc4)cc3CC(=O)N([C@H](C)CO)C[C@H]2C)cc1`, the compound was called inactive.
Consider `O=C(C[C@H]1CC[C@@H](NC(=O)c2ccncc2)[C@@H](CO)O1)NCC1CC1`, for which the compound was classed as inactive.
Take `CCC(=O)N(C)C[C@H]1Oc2ncc(-c3ccc(C)cc3)cc2C(=O)N([C@@H](C)CO)C[C@@H]1C`: the compound was called inactive.
For `COc1ccccc1-c1ccc2c(c1)O[C@H](CN(C)C(=O)c1cccnc1)[C@H](C)CN([C@@H](C)CO)S2(=O)=O` the value was “inactive”; for `C[C@@H]1CN([C@@H](C)CO)S(=O)(=O)c2ccc(C#C[C@@H](C)O)cc2O[C@@H]1CN(C)C(=O)CN(C)C`, “inactive”.
Turning to `CCC(=O)N(C)C[C@@H]1Oc2ncc(C#Cc3ccccc3)cc2C(=O)N([C@@H](C)CO)C[C@H]1C`, the result was inactive.
